Source: PubChem
RORg inh: blocks mouse ROR gamma transcriptional activity | P51450 | Potency, µM (top dose mostly 53.6 µM), hits mostly inhibitors | AID 2551 | 310,000 tested, 5.4% active | Drosophila S2 Gal4-RORgamma UAS-luciferase reporter, 20 h; further: nearly all actives have a fitted effect of over 60% in size
Target sequence (P51450 whole entry, looked up, the tested form may be a part): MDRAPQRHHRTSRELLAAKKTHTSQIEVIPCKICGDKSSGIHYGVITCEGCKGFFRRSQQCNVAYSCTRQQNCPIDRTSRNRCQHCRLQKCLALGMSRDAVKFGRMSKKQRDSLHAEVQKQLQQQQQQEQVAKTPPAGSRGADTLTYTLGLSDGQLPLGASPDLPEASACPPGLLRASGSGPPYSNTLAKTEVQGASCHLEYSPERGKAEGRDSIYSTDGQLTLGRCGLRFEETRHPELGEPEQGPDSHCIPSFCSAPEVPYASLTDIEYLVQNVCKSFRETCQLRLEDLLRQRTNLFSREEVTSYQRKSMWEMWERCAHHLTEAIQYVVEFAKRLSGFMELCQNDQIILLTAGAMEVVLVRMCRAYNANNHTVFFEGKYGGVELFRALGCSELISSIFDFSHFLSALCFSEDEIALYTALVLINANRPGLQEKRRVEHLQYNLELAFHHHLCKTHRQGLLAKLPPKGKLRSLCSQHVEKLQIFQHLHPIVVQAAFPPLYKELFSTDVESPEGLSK
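Luciferase reporter read in Schneider cells carrying Gal4-RORγ (mouse) and UAS-Photinus luciferase; cells given compound 1 h before 700 uM copper sulfate induction, then incubated 20 h at ambient temperature.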
DT40 TDP1 no CPT: qHTS for Inhibitors of human tyrosyl-DNA phosphodiesterase 1 (TDP1): qHTS in cells in absence of CPT; Potency, µM (highest dose often 46.2 µM), usual class: inhibitors; DT40 Tdp1-/- hTDP1 cells, no CPT, ATP luminescence, 48 h; 420,000 tested, 15% active; further: nearly all actives have a fitted effect of over 55% in size
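Cells were dispensed at 400 per well, compounds added by pin tool, plates incubated ≥48 hr at 37 °C, then CellTiter-Glo added for 30 min at room temperature before luminescence reading. Line: DT40 Tdp1-/- complemented with hTDP1; camptothecin omitted.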
DT40 TDP1 CPT: growth inhibition of DT40 Tdp1-/-;hTDP1 cells with camptothecin (screen for TDP1 inhibitors) | Potency, µM (doses to about 46.2 µM), hits mostly inhibitors | 420,000 tested, 12% active | AID 686979 | chicken DT40 Tdp1-/-;hTDP1 cells + 20 nM CPT, ATP luminescence, 48 h; further: nearly all actives have a fitted effect of over 55% in size
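Chicken DT40 Tdp1-/- cells stably complemented with human TDP1 were seeded at 400 cells/well in medium containing 20 nM camptothecin, exposed to pin-transferred compounds, and grown at 37 °C for at least 48 hr. Viability was read as ATP luminescence.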
Gal4-VP16 FLuc: inhibits Gal4-VP16 luciferase reporter, ROR gamma counter-screen; Drosophila S2 Gal4-VP16 UAS-luciferase, luminescence, 20 h; Potency, µM (titrated, usually from 53.6 µM), actives largely listed as inhibitors; 310,000 tested, 3.5% active; AID 2546;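 further: Gal4-VP16 expression switched on by copper sulfate through the metallothionein promoter; nearly all actives have a fitted effect of over 50% in size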
LDHA block: inhibitors of human lactate dehydrogenase A. 480,000 tested, 0.15% active. purified LDHA, NADH/diaphorase-resazurin fluorescence; stronger effect = lower value. activity change, % (values are at about 110 or 230 µM). P00338. AID 1347041; in the data active means activity change below about -30%; inconclusive means mostly about -25% to -30%
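LDH5 2 nM; NADH 0.06 mM, pyruvate 0.2 mM; 200 mM Tris pH 7.4, EDTA, Tween-20; 5 min RT. Detection: diaphorase 0.133 mg/mL + resazurin 37 µM, fluorescence ex540/em590 at 0 and 20 min; normalized to enzyme-free and DMSO wells.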
IL1B secr inh: blocks inflammasome-driven IL-1 beta release; THP-1 LPS/ATP IL-1B secretion, AlphaLISA, 16 h; stronger effect = lower value; activity change, % at 57.5 µM; 360,000 tested, 4.7% active; AID 743279; in the data active means activity change below about -50%; inconclusive means mostly about -30% to -49%
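Secreted IL-1B measured by AlphaLISA bead assay after 16 h compound exposure of THP-1 cells; compounds (final up to 57.5 uM) added 1 h before LPS (250 ng/mL) and ATP (1.25 mM) stimulation; lower signal means less secretion.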
Numbers stand for hits; 0 = inactive; ? = inconclusive; - = no result shown. Only some compounds are listed: those with a hit (about 18% of all), similar ones and a draw of the others. Unless noted, the call rests on the fitted dose curve; in most records, active means well fitted curve in the direction sought with a large enough effect; inconclusive means small, poorly fitted or top-dose-only effect, or another doubt; inactive means no such curve, though single readings can be large; an effect the other way counts as inactive or inconclusive.

SMILES | RORg inh | DT40 TDP1 no CPT | DT40 TDP1 CPT | Gal4-VP16 FLuc | LDHA block | IL1B secr inh
c1ccc(Cn2c(NCc3ccccn3)nc3ccccc32)cc1 | 10µM | 0 | 0 | 0 | 0 | 0
O=C(CCSCCC(=O)NN=Cc1ccccc1O)NN=Cc1ccccc1O | - | 0 | 0 | - | 0 | 0
CC(=O)OCC(=O)Nc1ccc([N+](=O)[O-])cc1Cl | 0 | 0 | 0 | 0 | 0 | 0
Cn1c(=O)c2c(nc(Cl)n2CC(=O)N(C2CC2)C2CCS(=O)(=O)C2)n(C)c1=O (stereo not given) | - | - | - | - | 0 | -
COc1ccc(C(=O)NO)cc1 | - | - | - | - | 0 | -
CN(C)Cc1csc(NC(=O)Nc2cccc(Cl)c2)n1 | - | 18µM | 26µM | - | 0 | ?
CCN(CC)CCCNC(=O)c1cc(-c2ccc(Cl)cc2)on1 | 0 | 23µM | ? | 0 | 0 | 0
CCN(C(=O)c1ccc(C(=O)OC)s1)C1CCCC1 | - | - | - | - | 0 | -
CCC(=O)N1c2ccccc2CC1C(=O)NCCN1CCN(c2cccc(C(F)(F)F)c2)CC1 (stereo not given) | - | 29µM | 16µM | - | 0 | -
Cc1cnn(CCC(=O)NNC(=S)NCC(C)C)c1 | 0.56µM | 26µM | ? | 3.2µM | 0 | 0
O=C(Nc1cccc(C(F)(F)F)c1)N1CCN(Cc2ccc(Cl)s2)CC1 | - | - | - | - | 0 | -
CCOc1ccccc1NC(=O)c1c(NCc2cccs2)sc2c1CCCCC2 | - | 21µM | ? | - | 0 | -
Cc1ccc(CCNC(=O)C(C)n2nc(C)c3c(C)n(-c4ccc(C)cc4)nc3c2=O)cc1 (stereo not given) | - | 20.6µM | 20.6µM | - | 0 | -
CCCCOc1cccc(C(=O)N(Cc2ccc(Cl)cc2)C2CCS(=O)(=O)C2)c1 (stereo not given) | - | ? | 14.6µM | - | 0 | -
COC(=O)c1c(N2C(=O)[C@H]3[C@@H](C2=O)[C@]2(C(=O)Nc4c(C)cccc42)N2CCC[C@@H]32)sc(C)c1C | 0 | 10.3µM | 20.6µM | 0 | 0 | 0
COc1ccc(CN2C(=O)C(C)Nc3ncnc(N4CCN(c5ccccc5)CC4)c32)cc1 (stereo not given) | - | ? | ? | - | 0 | 0
COc1ccc(C(=O)NCC2(c3ccccc3)CCCC2)c(OC)c1 | 0 | 6.51µM | 9.2µM | 0 | 0 | 0
CCN(c1ccccc1)S(=O)(=O)c1ccc(NC(=S)NC(=O)c2cccs2)cc1 | 3.16µM | 23.1µM | ? | 7.08µM | 0 | 0
O=C(NCCc1nc2ccccc2n1CCOc1ccc2ccccc2c1)C1CCCCC1 | - | ? | ? | - | 0 | -
CC(C)=C(/C(=C/CS(=O)(=O)c1ccccc1)S(=O)(=O)c1ccccc1)S(=O)(=O)c1ccccc1 | - | - | - | - | 0 | -
Cc1ccc(-n2ncc(C(=O)N3CCN(c4ccccn4)CC3)c2C2CCN(C(=O)OC(C)(C)C)CC2)cc1C | - | 0 | 0 | - | 0 | -
Cn1ccc(NC(=O)CCc2ncc(-c3ccccc3)o2)n1 | - | - | - | - | 0 | -
S=c1[nH]nc(CSc2nc3ccccc3s2)n1Cc1ccccc1 | 3.98µM | 0 | 0 | 0 | 0 | 0
CC(C)OC(=O)CC1C(=O)NCCN1C(=S)NC(=O)c1ccc(F)cc1 (stereo not given) | 3.16µM | ? | 0 | 8.91µM | 0 | 0
CCC(C)[C@H](NC(=O)N1CC(=O)Nc2ccccc21)C(=O)Nc1ccccc1C (stereo not given in full) | 0 | ? | 16.4µM | 0 | 0 | 0
SMILES | RORg inh | DT40 TDP1 no CPT | DT40 TDP1 CPT | Gal4-VP16 FLuc | LDHA block | IL1B secr inh
CCOc1ccc(-c2[nH]ncc2Oc2ccccc2OC)c(O)c1 | 16µM | ? | 0 | ? | 0 | 0
COc1ccc(C)cc1NC(=O)CNc1ccccc1CN(C)C1CCCCC1 | 0 | ? | 18µM | 0 | 0 | 0
OCCNc1ncnc2c1ncn2[C@H]1CN(Cc2ccncc2)C[C@@H](CO)O1 | - | 0 | 0 | - | 0 | -89
CCc1ccc(CNC(=O)CCc2c(C)nn(-c3ccc(N4CCCCC4)nn3)c2C)cc1 | - | ? | ? | - | 0 | -
CCOc1cccc(CN2CCCC(C(=O)c3cc(Cl)ccc3OC)C2)c1O (stereo not given) | 0 | ? | ? | 0 | 0 | -54.7
c1ccc(-n2ncc3c(NCCCN4CCOCC4)ncnc32)cc1 | ? | 0 | 0 | ? | 0 | 0
CCN(CC)c1ccc(NC(=O)c2ccco2)cc1 | ? | 0 | 0 | ? | 0 | 0
